Data published in PubChem BioAssay (Tox21).
Records with an inconclusive call do not appear. The source made the active and inactive calls. Unless noted, the call rests on the fitted dose curve; in most records, active means well fitted curve in the direction sought with a large enough effect in the repeat runs; inconclusive means weak or mixed curves; inactive means no such curve, though single readings can be large; an effect the other way counts as inactive or inconclusive.

Experiments:
[1] = target: Luciferin 4-monooxygenase (Photinus pyralis) (UniProt P08659); assay: qHTS assay to identify small molecule inhibitors of firefly luciferase (AID 1224835); further: nearly all actives have a fitted effect of over 25% in size
Outline: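 Inhibition of purified Photinus luciferase is measured by luminescence. Substrate levels (D-luciferin, ATP) sit at their KM values. Each compound is tested in a concentration series.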

[2] = qHTS assay to identify small molecule agonists of the constitutive androstane receptor (CAR) signaling pathway - cell viability counter screen (AID 1224836); further: nearly all actives have a fitted effect of over 45% in size
Outline: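 23 h treatment, 37 C, 5% CO2. Cell line: HepG2 stably expressing hCAR with a CYP2B6-2.2kb construct. Co-treatment: PK11195, 0.75 uM final. Read-out: CellTiter-Fluor fluorescence intensity.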

[3] = qHTS assay to identify small molecule antagonists of the constitutive androstane receptor (CAR) signaling pathway - cell viability counter screen (AID 1224837); further: nearly all actives have a fitted effect of over 45% in size
Outline: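 Counter screen run in HepG2-CYP2B6-hCAR cells: 4 hr settle, compound titration (15 concentrations) with 50 nM CITCO, 23 hr at 37 C/5% CO2, CellTiter-Fluor fluorescence.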

[4] = target: Nuclear receptor subfamily 1 group I member 3 (Homo sapiens) (UniProt Q14994); assay: qHTS assay to identify small molecule antagonists of the constitutive androstane receptor (CAR) signaling pathway (AID 1224838);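 further: HepG2 cells stably expressing hCAR with CYP2B6 luciferase reporter stimulated by CITCO; nearly all actives have a fitted effect of over 40% in size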
Outline: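 Cell line: HepG2 double-stable for hCAR and CYP2B6-2.2kb reporter. Agonist: CITCO, 50 nM final. Compounds: 15 concentrations, 24 h, 37 C. Detection: ONE-Glo luminescence.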

[5] = target: Nuclear receptor subfamily 1 group I member 3 (Homo sapiens) (UniProt Q14994); assay: qHTS assay to identify small molecule agonists of the constitutive androstane receptor (CAR) signaling pathway (AID 1224839);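 further: HepG2 cells stably carrying human CAR and a CYP2B6 luciferase reporter; nearly all actives have a fitted effect of over 15% in size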
Outline: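 Compounds tested at 15 concentrations on HepG2 cells stably harbouring hCAR and CYP2B6-2.2kb reporter constructs, co-treated with PK11195 (0.75 uM final), 24 h at 37 C; luminescent reporter signal quantified.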

[6] = qHTS assay to identify small molecule antagonists of the estrogen related receptor signaling pathway with the pleiotropic PPARgamma coactivator (PGC) from Tox21 10K library - cell viability counter screen (AID 1224840; active means well fitted cell-killing curve with a large enough effect in the repeat runs, not every such curve was filed as active; further: nearly all actives have a fitted effect of over 40% in size)
Outline: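 Following seeding of 2,000 PGC/ERR cells/well and 6 hours' incubation, test compounds were delivered in DMSO. The plates then sat 17.5 hours at 37 C before a fluorogenic live-cell protease reagent (CellTiter-Fluor) was read after 30 min.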

[7] = qHTS assay to identify small molecule agonists of the estrogen related receptor signaling pathway with the pleiotropic PPARgamma coactivator (PGC) from Tox21 10K library (AID 1224842); further: nearly all actives have a fitted effect of over 15% in size
Outline: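 Luminescence from One-Glo (30 min, room temperature) measured after PGC/ERR cells had 18 h at 37 C with pinned compound (23 nL in DMSO). Cells had been seeded at 2,000 per well and pre-incubated 6 h.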

[8] = target: Thyrotropin receptor (Homo sapiens) (UniProt P16473); assay: qHTS assay to identify small molecule agonists of the thyroid stimulating hormone receptor (TSHR) signaling pathway (AID 1224843; calls by dose curve; further: nearly all actives have a fitted effect of over 45% in size)
Outline: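 HEK293 cells stably bearing the thyrotropin receptor were plated at 800 cells/well and challenged with compound (30 min, RT). Accumulated cAMP was quantified via cAMP-d2 competing for cryptate-tagged antibody.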

[9] = qHTS assay to identify small molecule agonists of the hypoxia (HIF-1) signaling pathway - cell viability counter screen (AID 1224844; calls by dose curve; further: nearly all actives have a fitted effect of over 50% in size)
Outline: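 Cells (HRE-bla ME-180, 2,000 per well) sat 5 hrs at 37C, got compound for 17 hrs, were read for CCF4-AM FRET, and were finally lysed with CellTiter-Glo for a 30 min room-temperature luminescence read.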

[10] = qHTS assay to identify small molecule agonists of H2AX (AID 1224845; active means well fitted activation curve with a large enough effect in the signal ratio in the repeat runs, not every such curve was filed as active; the % refers to the signal ratio)
Outline: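 Phospho-H2AX Ser139 measured by HTRF (ex 320 nm; em 665 and 620 nm) after 24 hr antibody incubation. Compounds, 15 concentrations, 0.76% DMSO, were applied to CHO-K1 cells for 3hr at 37C before lysis.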

[11] = qHTS assay to identify small molecule agonists of the hypoxia (HIF-1) signaling pathway (AID 1224846; active means well fitted activation curve with a large enough effect in the signal ratio in the repeat runs, not every such curve was filed as active; the % refers to the signal ratio)
Outline: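 A low-serum medium (0.5% dialyzed FBS) holding 2,000 HRE-bla ME-180 cells per well is preincubated for 5 hrs, dosed with compounds by pintool, and kept a further 17 hrs at 37C, 5% CO2 before CCF4-AM FRET detection of beta-lactamase.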

[12] = qHTS assay to identify small molecule agonists of H2AX - cell viability counter screen (AID 1224847; calls by dose curve; further: top concentration of the series differs between compounds; nearly all actives have a fitted effect of over 30% in size)
Outline: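 Compounds tested at 15 concentrations were incubated 3 hr at 37C with wild-type CHO-K1 cells; cellular ATP-based luminescence (CellTiter-Glo) indicated viability.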

[13] = qHTS assay to identify small molecule antagonists of the estrogen related receptor (ERR) signaling pathway from Tox21 library (AID 1224848); further: nearly all actives have a fitted effect of over 50% in size
Outline: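 Reading was by luminescence 30 min after ONE-Glo addition. Before that, ERR cells at 2,000 per well had rested 6 h at 37 C/5% CO2 and then received pin-tooled compounds in DMSO for 18 h at 37 C.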

[14] = qHTS assay to identify small molecule agonists of the estrogen related receptor (ERR) signaling pathway from Tox21 library (AID 1224849; calls by dose curve; further: nearly all actives have a fitted effect of over 15% in size); conditions: ERR reporter cell line, ONE-Glo luciferase, 18 h; at 92.4 µM (top of the series) unless noted
Outline: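 Screening used an NTP-provided ERR luciferase cell line. Compounds in DMSO were added 6 h after seeding and left 18 h at 37 C before a 30 min ONE-Glo step and luminescence reading.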

[15] = qHTS RealTime-Glo MT Cell Viability Assay in HEK293 cells - 32 hour (AID 1224868); further: top concentration of the series differs between compounds; nearly all actives have a fitted effect of over 50% in size
Outline: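 Tox21 10K qHTS, HEK293, 600 cells/well, RealTime-Glo reagent co-dispensed with cells; 5 h preincubation, compound by pintool, 37 C, luminescence at 0–40 h.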

[16] = A CellTox Green Cytotoxicity Assay to monitor cytotoxicity in HEK293 cells - 0 hour (AID 1224869); further: nearly all actives have a fitted effect of over 50% in size
Outline: (§1)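 Fluorescence intensity, read at 0, 8, 16, 24, 32 and 40 h of compound treatment, reflected dye binding to DNA of dead HEK293 cells; compounds (23 nL, DMSO) were added 5 h after plating cells with reagent.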

[17] = qHTS RealTime-Glo MT Cell Viability Assay in HepG2 cells - 40 hour (AID 1224870); further: nearly all actives have a fitted effect of over 50% in size
Outline: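 Real-time viability: cells seeded at 600 per well together with NanoLuc and cell-permeant prosubstrate, compounds added after 5 h incubation. Luminescence tracked at 0, 8, 16, 24, 32 and 40 h of exposure.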

[18] = A CellTox Green Cytotoxicity Assay to monitor cytotoxicity in HEK293 cells - 40 hour (AID 1224871); further: nearly all actives have a fitted effect of over 45% in size
Outline: as §1

[19] = qHTS RealTime-Glo MT Cell Viability Assay in HepG2 cells - 24 hour (AID 1224867); further: nearly all actives have a fitted effect of over 50% in size
Outline: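 Cells + NanoLuc/prosubstrate dispensed (600 cells/well) → 5 h at 37 C/5% CO2 → compounds in DMSO transferred → 40 h incubation at 37 C, luminescence read at 0, 8, 16, 24, 32, 40 h.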

[20] = qHTS assay to identify small molecule antagonists of the estrogen related receptor signaling pathway with the pleiotropic PPARgamma coactivator (PGC) from Tox21 10K library (AID 1224841; call rule not given here)
Outline: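 qHTS antagonist format: PGC/ERR cells, 2k/well, compound in DMSO by pin transfer after 6 h attachment, 18 h treatment at 37 C, One-Glo luminescence read at 30 min.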
On the % scale 0 is the no-effect control and ±100 the full control effect.

Chain of Nuclear receptor subfamily 1 group I member 3 (Homo sapiens) (Q14994 whole entry, looked up): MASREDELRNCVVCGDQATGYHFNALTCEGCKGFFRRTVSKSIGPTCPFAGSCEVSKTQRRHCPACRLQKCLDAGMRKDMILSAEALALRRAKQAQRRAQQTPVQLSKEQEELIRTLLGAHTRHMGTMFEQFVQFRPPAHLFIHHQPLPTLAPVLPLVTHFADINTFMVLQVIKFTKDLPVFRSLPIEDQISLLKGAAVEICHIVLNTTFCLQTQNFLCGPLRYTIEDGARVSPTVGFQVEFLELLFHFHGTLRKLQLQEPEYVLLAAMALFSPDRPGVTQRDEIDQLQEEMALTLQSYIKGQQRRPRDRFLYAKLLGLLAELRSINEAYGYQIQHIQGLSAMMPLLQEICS
Chain of Luciferin 4-monooxygenase (Photinus pyralis) (P08659 whole entry, looked up): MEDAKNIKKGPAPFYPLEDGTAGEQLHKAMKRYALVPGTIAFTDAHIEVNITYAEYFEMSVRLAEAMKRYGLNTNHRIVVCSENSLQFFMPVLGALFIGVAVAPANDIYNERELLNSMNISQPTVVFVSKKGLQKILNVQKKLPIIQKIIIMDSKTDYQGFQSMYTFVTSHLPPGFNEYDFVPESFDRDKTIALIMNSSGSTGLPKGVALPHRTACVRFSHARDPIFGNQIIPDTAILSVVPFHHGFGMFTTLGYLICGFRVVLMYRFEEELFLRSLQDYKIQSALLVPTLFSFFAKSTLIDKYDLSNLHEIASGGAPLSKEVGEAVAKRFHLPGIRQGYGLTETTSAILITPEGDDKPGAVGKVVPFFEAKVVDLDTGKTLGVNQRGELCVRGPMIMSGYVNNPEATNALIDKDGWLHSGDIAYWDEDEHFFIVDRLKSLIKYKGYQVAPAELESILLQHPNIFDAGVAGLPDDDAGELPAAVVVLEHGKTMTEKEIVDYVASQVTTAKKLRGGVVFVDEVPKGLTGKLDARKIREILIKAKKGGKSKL
Chain of Thyrotropin receptor (Homo sapiens) (P16473 whole entry, looked up): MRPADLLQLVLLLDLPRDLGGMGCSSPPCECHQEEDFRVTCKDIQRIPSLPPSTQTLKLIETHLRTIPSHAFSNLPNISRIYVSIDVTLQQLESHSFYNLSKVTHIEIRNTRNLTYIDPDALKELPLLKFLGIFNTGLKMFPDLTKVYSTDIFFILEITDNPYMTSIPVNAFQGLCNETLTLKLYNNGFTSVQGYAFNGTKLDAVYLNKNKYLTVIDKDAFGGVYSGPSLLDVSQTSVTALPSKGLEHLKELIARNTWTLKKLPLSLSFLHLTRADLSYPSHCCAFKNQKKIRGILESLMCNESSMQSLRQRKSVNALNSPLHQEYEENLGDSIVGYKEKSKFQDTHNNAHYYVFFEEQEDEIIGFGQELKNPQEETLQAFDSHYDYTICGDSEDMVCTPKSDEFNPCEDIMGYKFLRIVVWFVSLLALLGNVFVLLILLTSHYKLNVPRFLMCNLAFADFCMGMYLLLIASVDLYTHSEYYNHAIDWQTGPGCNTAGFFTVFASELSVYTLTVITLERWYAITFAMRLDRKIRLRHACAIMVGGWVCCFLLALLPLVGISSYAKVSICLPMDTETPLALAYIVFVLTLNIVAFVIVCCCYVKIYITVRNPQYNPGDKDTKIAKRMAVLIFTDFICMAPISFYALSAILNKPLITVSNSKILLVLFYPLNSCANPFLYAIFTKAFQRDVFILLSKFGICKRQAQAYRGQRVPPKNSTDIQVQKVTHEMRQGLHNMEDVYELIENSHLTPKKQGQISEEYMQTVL

BrCCCCCBr
inactive: Potency [1] | Potency [2] | Potency [3] | outcome [4] | Potency [5] | outcome [6] | outcome [7] | Potency [8] | outcome [9] | outcome [10] | outcome [11] | Potency [12] | Potency [13] | activity change, positive = activation [14] 6.39% | Potency [15] | outcome [16] | outcome [17] | Potency [18]

CCCCCCCCCCCCCC
inactive: Potency [1] | Potency [2] | Potency [3] | outcome [4] | Potency [5] | outcome [6] | outcome [7] | Potency [8] | outcome [9] | outcome [10] | outcome [11] | Potency [12] | Potency [13] | activity change, positive = activation [14] 2.93% | outcome [19] | Potency [15] | outcome [16] | outcome [17] | Potency [18]

CN1CCN(CC(=O)N2c3ccccc3C(=O)Nc3cccnc32)CC1
inactive: activity change, negative = inhibition [1] 1.23% [at 10.5 µM] | viability change, negative = cytotoxic [2] -1.77% [at 8.39 µM] | activity change, negative = cytotoxicity [3] 7.37% [at 8.39 µM] | activity, negative = inhibition [4] -1.39% [at 8.39 µM] | activation [5] -1% [at 8.39 µM] | viability change, negative = cytotoxic [6] 8.41% [at 8.39 µM] | activity, negative = inhibition [20] 2.2% [at 8.39 µM] | activation [7] 0.61% [at 8.39 µM] | activation [8] 3.54% [at 8.39 µM] | activity change, negative = cytotoxicity [9] 0.9% [at 6.97 µM] | activation (H2AX phosphorylation) [10] 2.24% [at 14 µM] | activity change, negative = cytotoxicity [12] -0.342% [at 14 µM] | activity change, positive = activation [14] -0.263% [at 8.39 µM] | activity change, negative = cytotoxicity [19] 0.294% [at 6.97 µM] | activity change, negative = cytotoxic [15] 5.96% [at 6.97 µM] | cytotoxicity [16] 1.41% [at 6.97 µM] | activity change, negative = cytotoxic [17] 3.53% [at 6.97 µM] | cytotoxicity increase [18] -2.67% [at 6.97 µM]

O=C1O[C@@H]2[C@@H](O)[C@H](O)O[C@@H]2[C@H]1O
inactive: Potency [1] | Potency [2] | Potency [3] | outcome [4] | Potency [5] | outcome [6] | outcome [7] | Potency [8] | outcome [9] | outcome [10] | outcome [11] | Potency [12] | Potency [13] | activity change, positive = activation [14] -1.02% | Potency [15] | outcome [16] | outcome [17] | Potency [18]

O=C1c2ccccc2C(=O)N1CCl
inactive: Potency [1] | Potency [2] | Potency [3] | outcome [4] | Potency [5] | outcome [6] | outcome [7] | outcome [9] | outcome [10] | outcome [11] | Potency [13] | activity change, positive = activation [14] 0.282% | outcome [19] | Potency [15] | outcome [16] | outcome [17] | Potency [18]

CC(C)(C)c1n[nH]c(=S)n(N)c1=O
inactive: Potency [1] | Potency [2] | Potency [3] | outcome [4] | Potency [5] | outcome [6] | Potency [20] | outcome [7] | outcome [9] | outcome [10] | outcome [11] | Potency [12] | Potency [13] | activity change, positive = activation [14] -1.28% | outcome [19] | Potency [15] | outcome [16] | Potency [18]

C[Si](C)(C)C
inactive: Potency [1] | Potency [2] | Potency [3] | outcome [4] | Potency [5] | outcome [6] | outcome [7] | Potency [8] | outcome [9] | outcome [10] | outcome [11] | Potency [12] | Potency [13] | activity change, positive = activation [14] -1.98% | outcome [19] | Potency [15] | outcome [16] | outcome [17] | Potency [18]

CC(C)CCCCOC(=O)c1ccccc1C(=O)OCCCCC(C)C
inactive: Potency [1] | Potency [2] | Potency [3] | outcome [4] | Potency [5] | outcome [6] | Potency [20] | outcome [7] | outcome [9] | outcome [10] | outcome [11] | Potency [13] | activity change, positive = activation [14] -6.44% | outcome [19] | Potency [15] | outcome [16] | Potency [18]

C[C@H](CCC(=O)O)[C@H]1CC[C@H]2[C@@H]3C(=O)C[C@@H]4CC(=O)CC[C@]4(C)[C@H]3CC(=O)[C@]12C
inactive: Potency [1] | Potency [2] | Potency [3] | outcome [4] | Potency [5] | outcome [6] | Potency [20] | outcome [7] | Potency [8] | outcome [9] | outcome [10] | Potency [12] | Potency [13] | activity change, positive = activation [14] -0.444% [at 42.5 µM] | outcome [19] | Potency [15] | outcome [16] | Potency [18]

O=C(CS(=O)Cc1ccco1)NC/C=C\COc1cc(CN2CCCCC2)ccn1 (centres undefined)
inactive: Potency [1] | Potency [2] | Potency [3] | outcome [4] | Potency [5] | outcome [6] | Potency [20] | outcome [7] | Potency [8] | outcome [9] | outcome [10] | outcome [11] | Potency [12] | Potency [13] | activity change, positive = activation [14] 7.25% [at 42.5 µM] | outcome [19] | Potency [15] | Potency [18]

CCCOC(OCCC)OCCC
inactive: Potency [1] | Potency [2] | Potency [3] | outcome [4] | Potency [5] | outcome [6] | outcome [7] | outcome [9] | outcome [10] | outcome [11] | activity change, positive = activation [14] 4.24% | outcome [19] | Potency [15] | outcome [16] | outcome [17] | Potency [18]

CCCCCCCCSCC
inactive: Potency [1] | Potency [2] | Potency [3] | outcome [4] | Potency [5] | outcome [6] | Potency [20] | outcome [7] | outcome [9] | outcome [10] | outcome [11] | Potency [13] | activity change, positive = activation [14] 4.95% | outcome [19] | Potency [15] | outcome [16] | outcome [17] | Potency [18]

CC(C)(C)c1nnc(NS(=O)(=O)c2ccc(N)cc2)s1
inactive: Potency [1] | Potency [2] | Potency [3] | outcome [4] | Potency [5] | outcome [6] | Potency [8] | outcome [9] | outcome [10] | outcome [11] | outcome [19] | Potency [15] | outcome [16] | outcome [17] | Potency [18]
